Results filed as inconclusive are left out. Active and inactive are the calls of the source. Calls come from the whole dose curve; as a rule, active = well fitted curve in the direction sought with a large enough effect; inconclusive = small, poorly fitted or top-dose-only effect, or another doubt; inactive = no such curve, though single readings can be large; an effect the other way counts as inactive or inconclusive.
Columns and labels:
HaCat = experiment: Cytotoxic Profiling of Annotated Libraries Using Quantitative High-Throughput Screening (AID 1296008); details: Five cell lines viability, CellTiter-Glo ATP luminescence, 48-72 h; max response: stronger effect = lower value; note: nearly all actives have a fitted effect of over 60% in size
Method in brief: (§1)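 Cells exposed to compounds for 48 or 72 hr at 37 degrees Celsius. Viability read as ATP-coupled luminescence with CellTiter-Glo after 10 min at room temperature.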

KB-3-1 = experiment: as above; details: Five cell lines viability, CellTiter-Glo ATP luminescence, 48-72 h; max response: stronger effect = lower value
Method in brief: as §1

NIH3T3 = experiment: as above; details: Five cell lines viability, CellTiter-Glo ATP luminescence, 48-72 h; max response: stronger effect = lower value
Method in brief: as §1

C33A = experiment: Primary qHTS to identify gynecologic anti-cancer compounds using libraries of approved drugs and bioactive compounds (AID 1345084); details: Gynecologic cancer cell panel viability, ATPlite luminescence, 48 h; series mostly up to 57.5 µM; note: nearly all actives have a fitted effect of over 55% in size
Method in brief: (§2)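 Cytotoxicity screen measuring ATP content by luciferase luminescence. Each compound is applied at five concentrations for 48 h at 37 C with 5% CO2.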

CAOV3 = experiment: as above; details: Gynecologic cancer cell panel viability, ATPlite luminescence, 48 h; series mostly up to 57.5 µM
Method in brief: as §2

CASKI = experiment: as above; details: Gynecologic cancer cell panel viability, ATPlite luminescence, 48 h; series mostly up to 57.5 µM
Method in brief: as §2

Es-2 = experiment: as above; details: Gynecologic cancer cell panel viability, ATPlite luminescence, 48 h; series mostly up to 57.5 µM
Method in brief: as §2

HeLa = experiment: as above; details: Gynecologic cancer cell panel viability, ATPlite luminescence, 48 h; series mostly up to 57.5 µM
Method in brief: as §2

Hek293T = experiment: as above; details: Gynecologic cancer cell panel viability, ATPlite luminescence, 48 h, control line for the selectivity index; series mostly up to 57.5 µM
Method in brief: as §2

JEG-3 = experiment: as above; details: Gynecologic cancer cell panel viability, ATPlite luminescence, 48 h; series mostly up to 57.5 µM
Method in brief: as §2

OV90 = experiment: as above; details: Gynecologic cancer cell panel viability, ATPlite luminescence, 48 h; series mostly up to 57.5 µM
Method in brief: as §2
% is set by controls: 0 for no effect and ±100 for the full control effect.

CC(C)C(=O)OC[C@H]1O[C@H](O[C@H]2O[C@H](CO)[C@@H](O)[C@H](O)[C@H]2O)[C@H](O)[C@@H](O)[C@@H]1O
inactive: max response (HaCat) 0.512% | outcome (KB-3-1) | max response (NIH3T3) -1.4% | Potency (C33A) | Potency (CAOV3) | Potency (CASKI) | Potency (Es-2) | Potency (HeLa) | Potency (Hek293T) | Potency (JEG-3) | Potency (OV90)

CN[C@@H]1[C@H](O[C@H]2[C@H](O[C@@H]3[C@@H](O)[C@H](O)[C@@H](N=C(N)N)[C@H](O)[C@H]3N=C(N)N)O[C@@H](C)[C@]2(O)C=O)O[C@@H](CO)[C@H](O)[C@H]1O
inactive: max response (HaCat) -17.2% | outcome (KB-3-1) | max response (NIH3T3) -1.39% | Potency (C33A) | Potency (CAOV3) | Potency (CASKI) | Potency (Es-2) | Potency (HeLa) | Potency (Hek293T) | Potency (JEG-3) | Potency (OV90)

CC(=O)N1CCc2ccc(O)c(OC3OC(COC4OCC(O)(CO)C4O)C(O)C(O)C3O)c2C1Cc1ccc(O)cc1 (stereo unspecified)
inactive: max response (HaCat) -0.476% | max response (KB-3-1) 3.16% | max response (NIH3T3) -4.18% | Potency (C33A) | Potency (CAOV3) | Potency (CASKI) | Potency (Es-2) | Potency (HeLa) | Potency (Hek293T) | Potency (JEG-3) | Potency (OV90)

C[C@H]1CC[C@@]2(OC1)O[C@H]1CC3C4CC[C@H]5C[C@@H](O)[C@H](O)C[C@]5(C)C4=CC(=O)[C@]3(C)[C@H]1[C@@H]2C (stereo partly specified)
inactive: max response (HaCat) -0.134% | max response (KB-3-1) 0.923% | max response (NIH3T3) -10.8% | Potency (C33A) | Potency (CAOV3) | Potency (CASKI) | Potency (Es-2) | Potency (HeLa) | Potency (Hek293T) | Potency (JEG-3) | Potency (OV90)

CC1CC[C@]2(C(=O)O)CC[C@]3(C(=O)O)C(=CCC4[C@@]5(C)CC[C@H](OC6OC(C)C(O)C(OC7OC(CO)C(O)C(O)C7O)C6O)C(C)(C)C5CC[C@]43C)C2C1C (stereo partly specified)
inactive: max response (HaCat) -2.82% | outcome (KB-3-1) | max response (NIH3T3) 2.41% | Potency (C33A) | Potency (CAOV3) | Potency (CASKI) | Potency (Es-2) | Potency (HeLa) | Potency (Hek293T) | Potency (JEG-3) | Potency (OV90)

CC1(C(=O)O)CCCC2(C)C3CCC4CC3(CCC12)CC4=O (stereo unspecified)
inactive: max response (HaCat) 2.83% | max response (KB-3-1) -1.11% | max response (NIH3T3) -6.02% | Potency (C33A) | Potency (CAOV3) | Potency (CASKI) | Potency (Es-2) | Potency (HeLa) | Potency (Hek293T) | Potency (JEG-3) | Potency (OV90)

CC1OC(OC2CCC3(C)C(CCC4(C)C3CC=C3C5CC(C)(C)CCC5(C(=O)OC5OC(CO)C(O)C(O)C5O)CCC34C(=O)O)C2(C)C)C(O)C(O)C1O (stereo unspecified)
inactive: max response (HaCat) -11.4% | max response (KB-3-1) 4.21% | max response (NIH3T3) -6.15% | Potency (C33A) | Potency (CAOV3) | Potency (CASKI) | Potency (Es-2) | Potency (HeLa) | Potency (Hek293T) | Potency (JEG-3) | Potency (OV90)

COc1ccc(CNC(=O)c2cc(-c3cncc(C)c3)ncc2-c2nccs2)nc1OC
inactive: max response (HaCat) -36.2% | outcome (KB-3-1) | max response (NIH3T3) -26.3% | Potency (C33A) | Potency (CAOV3) | Potency (CASKI) | Potency (Es-2) | Potency (HeLa) | Potency (Hek293T) | Potency (JEG-3) | Potency (OV90)

C=C[C@H]1[C@H](O[C@@H]2O[C@H](CO)[C@@H](O)[C@H](O)[C@H]2O)OC=C(C(=O)OC)[C@H]1CC(=O)O
inactive: max response (HaCat) -3.58% | max response (KB-3-1) -3% | max response (NIH3T3) -8.69% | Potency (C33A) | Potency (CAOV3) | Potency (CASKI) | Potency (Es-2) | Potency (HeLa) | Potency (Hek293T) | Potency (JEG-3) | Potency (OV90)

C=C(C)[C@@H]1CC[C@]2(C)CC[C@]3(C)[C@H](CC[C@@H]4[C@@]5(C)CC[C@@H](O)C(C)(C)[C@@H]5CC[C@]43C)[C@@H]12
inactive: max response (HaCat) 0.908% | max response (KB-3-1) -4.19% | max response (NIH3T3) 1.04% | Potency (C33A) | Potency (CAOV3) | Potency (CASKI) | Potency (Es-2) | Potency (HeLa) | Potency (Hek293T) | Potency (JEG-3) | Potency (OV90)

CCC(C)C(=O)OC1CC(C)C=C2C=CC(C)C(CCC(O)CC(O)CC(=O)O)C21 (stereo unspecified)
inactive: max response (HaCat) -2.56% | max response (KB-3-1) 5.43% | max response (NIH3T3) -8.16% | Potency (C33A) | Potency (CAOV3) | Potency (CASKI) | Potency (Es-2) | Potency (HeLa) | Potency (Hek293T) | Potency (JEG-3) | Potency (OV90)
